Potency estimated from few doses data for four compounds are collected here from PMC11062922 (Nature Chemical Biology, 2023).

Common to all, as to set-up: species or system human, MV4-11 + K-562 + COLO205 + SK-N-BE2 + OVCAR-8
One test has as its system ADRBK1. The conditions noted are these: read-out: apparent Kd, n = 1.
For the next test, the system named is AKT1. The conditions noted are these: read-out: apparent Kd, n = 1.
A further test relates to AKT2. The conditions noted are these: read-out: apparent Kd, n = 1.
A further test deals with AKT3. The conditions noted are these: read-out: apparent Kd, n = 1.
In another test the test system is CDK17. The conditions noted are these: read-out: apparent Kd, n = 1.
The subject of another test is CDK6. The following applies: read-out: apparent Kd; compound concentrations: 100 nM and 1000 nM (sheet 'Samples'), CATDS: 5.9987442985443201E-2; n = 1.
In another test the test system is CDKL5. The following applies: read-out: apparent Kd; compound concentrations: 100 nM and 1000 nM (sheet 'Samples'), CATDS: 5.3023462381207802E-2; n = 1.
Another test deals with CSNK1A1. The following applies: read-out: apparent Kd; compound concentrations: 100 nM and 1000 nM (sheet 'Samples'), CATDS: 5.2392632468863803E-2; n = 1.
A further test has as its system MAP2K1. The conditions noted are these: read-out: apparent Kd, n = 1.
The subject of the next test is MAP2K2. The conditions noted are these: read-out: apparent Kd, n = 1.
The next test has as its system MET. The following applies: read-out: apparent Kd; compound concentrations: 100 nM and 1000 nM (sheet 'Samples'), CATDS: 5.0838558886591501E-2; n = 1.
In the next test the test system is NNT. The conditions noted are these: read-out: apparent Kd, n = 1.
Another test has as its system NQO1. The conditions noted are these: read-out: apparent Kd, n = 1.
The next test has as its system PIP4K2C. The conditions noted are these: read-out: apparent Kd, n = 1.
The test system of a further test is PRKAG2. The conditions noted are these: read-out: apparent Kd, n = 1.
The next test has as its system RAB6A;RAB6B. The conditions noted are these: read-out: apparent Kd; compound concentrations: 100 nM and 1000 nM (sheet 'Samples'), CATDS: 6.9234988104968295E-2; n = 1.
The next test has as its system VDAC3. The conditions noted are these: read-out: apparent Kd, n = 1.
For another test, the system named is ADK. The conditions noted are these: read-out: apparent Kd; compound concentrations: 100 nM and 1000 nM (sheet 'Samples'), CATDS: 0.22973332446561601; n = 1.
The test system of the next test is COX5A. The following applies: read-out: apparent Kd; compound concentrations: 100 nM and 1000 nM (sheet 'Samples'), CATDS: 0.19729380709152999; n = 1.
Another test concerns RAN. The following applies: read-out: apparent Kd; compound concentrations: 100 nM and 1000 nM (sheet 'Samples'), CATDS: 0.206069741930102; n = 1.
The test system of a further test is ADCK3. The conditions noted are these: read-out: apparent Kd; compound concentrations: 100 nM and 1000 nM (sheet 'Samples'), CATDS: 0.21121986416857899; n = 1.
The test system of a further test is RIPK2. The following applies: read-out: apparent Kd; compound concentrations: 100 nM and 1000 nM (sheet 'Samples'), CATDS: 0.926895955727292; n = 1.
The next test has as its system RIPK3. The conditions noted are these: read-out: apparent Kd; compound concentrations: 100 nM and 1000 nM (sheet 'Samples'), CATDS: 0.31380158399753799; n = 1.
A further test relates to AGPS. The following applies: read-out: apparent Kd; compound concentrations:100 nM and 1000 nM (sheet 'Samples'); n = 1.
In another test the test system is CDK16. The following applies: read-out: apparent Kd; compound concentrations:100 nM and 1000 nM (sheet 'Samples'); n = 1.
In a further test the test system is T1, DJA1.
T1 construct: gene DNAJA1
The conditions noted are these: read-out: apparent Kd; compound concentrations:100 nM and 1000 nM (sheet 'Samples'); n = 1.

The subject of the next test is FLT3. The following applies: read-out: apparent Kd; compound concentrations:100 nM and 1000 nM (sheet 'Samples'); n = 1.
A further test has as its system ILK. The conditions noted are these: read-out: apparent Kd; compound concentrations:100 nM and 1000 nM (sheet 'Samples'); n = 1.
A further test relates to PDGFRB. The conditions noted are these: read-out: apparent Kd; compound concentrations:100 nM and 1000 nM (sheet 'Samples'); n = 1.
The next test deals with PRKAG1. The following applies: read-out: apparent Kd; compound concentrations:100 nM and 1000 nM (sheet 'Samples'); n = 1.
A further test deals with PYGL. The conditions noted are these: read-out: apparent Kd; compound concentrations:100 nM and 1000 nM (sheet 'Samples'); n = 1.
A further test has as its system RIOK2. The following applies: read-out: apparent Kd; compound concentrations:100 nM and 1000 nM (sheet 'Samples'); n = 1.
The next test concerns STK26. The conditions noted are these: read-out: apparent Kd; compound concentrations:100 nM and 1000 nM (sheet 'Samples'); n = 1.
The mark [1] stands for this setting: compound concentrations:100 nM and 1000 nM (sheet 'Samples').

Like-named read-outs stand apart in the source and are kept apart here.

On to `N#Cc1c(NC(=O)CN2CCOCC2)sc2c1CCCC2.O=C(O)C(=O)O` [SB-657836-AAA], for which the potency estimated from few doses in the test on ADRBK1 (compound concentrations: 100 nM and 1000 nM (sheet 'Samples'), CATDS: 5.9509771658031299E-2) is 1.68 µM; in the test with AKT1 (compound concentrations: 100 nM and 1000 nM (sheet 'Samples'), CATDS: 5.9095519599072298E-2) it was 1.7 µM; with AKT2 (compound concentrations: 100 nM and 1000 nM (sheet 'Samples'), CATDS: 5.77170152352365E-2), 1.79 µM; in the test with AKT3 (compound concentrations: 100 nM and 1000 nM (sheet 'Samples'), CATDS: 5.2731999581220101E-2) it was 2.17 µM; in the test with CDK17 (compound concentrations: 100 nM and 1000 nM (sheet 'Samples'), CATDS: 5.5041868266542698E-2), 1.97 µM; with CDK6 it was 1.65 µM. Moreover, the potency estimated from few doses with CDKL5 is 2.14 µM; in the test on CSNK1A1, 2.2 µM; in the test with MAP2K1 (compound concentrations: 100 nM and 1000 nM (sheet 'Samples'), CATDS: 5.50231746712945E-2) it was 1.98 µM; in the test on MAP2K2 (compound concentrations: 100 nM and 1000 nM (sheet 'Samples'), CATDS: 7.31538140973165E-2), 1.15 µM; with MET it was 2.37 µM; with NNT (compound concentrations: 100 nM and 1000 nM (sheet 'Samples'), CATDS: 6.8732534109556695E-2) it was 1.28 µM. For the same compound, the potency estimated from few doses is 1.55 µM with NQO1 (compound concentrations: 100 nM and 1000 nM (sheet 'Samples'), CATDS: 6.20542756151947E-2); 1.95 µM in the test on PIP4K2C (compound concentrations: 100 nM and 1000 nM (sheet 'Samples'), CATDS: 5.5359350052651503E-2); 1.48 µM in the test with PRKAG2 (compound concentrations: 100 nM and 1000 nM (sheet 'Samples'), CATDS: 6.3549748711714801E-2); 1.26 µM in the test on RAB6A;RAB6B; 1.49 µM in the test with VDAC3 (compound concentrations: 100 nM and 1000 nM (sheet 'Samples'), CATDS: 6.3375606463047907E-2).
On to `COc1ccc(Nc2nccc(NCCNC(=O)Nc3ccccc3F)n2)cc1` [GSK1379901A], for which the potency estimated from few doses in the test on ADK was 1.22 µM; in the test with COX5A, 1.63 µM; in the test with MAP2K2 (compound concentrations: 100 nM and 1000 nM (sheet 'Samples'), CATDS: 0.19454488197691899) it was 1.68 µM; in the test with NQO1 (compound concentrations: 100 nM and 1000 nM (sheet 'Samples'), CATDS: 0.179031281586436), 2.01 µM; with RAN it was 1.49 µM.
For `CC(C)S(=O)(=O)c1ccc2nccc(Nc3ccc4scnc4c3)c2c1` [GSK872], the potency estimated from few doses with ADCK3 is 0.483 µM; in the test with RIPK2, 0.00251 µM; in the test with RIPK3, 0.0707 µM.
For the compound `NS(=O)(=O)c1ccc(Nc2ncc(-c3ccccc3)o2)cc1` [GW572399X], the potency estimated from few doses with ADRBK1 (setting [1]) was 1.91 µM; in the test on AGPS, 2.05 µM; with AKT1 (setting [1]) it was 1.96 µM; in the test with AKT2 (setting [1]) it was 1.97 µM; in the test on AKT3 (setting [1]), 1.56 µM; in the test on CDK16, 1.76 µM. The potency estimated from few doses in the test with CDK17 (setting [1]) is 2.1 µM; in the test with DJA1, 1.31 µM; in the test on FLT3, 0.164 µM; with ILK, 1.87 µM; with MAP2K1 (setting [1]), 1.42 µM; with MAP2K2 (setting [1]), 1.74 µM. Besides, the potency estimated from few doses was 1.77 µM in the test on NNT (setting [1]); 1.9 µM with NQO1 (setting [1]); 1.48 µM with PDGFRB; 2.29 µM with PIP4K2C (setting [1]); 1.79 µM in the test with PRKAG1; 1.38 µM in the test with PRKAG2 (setting [1]). Besides, the potency estimated from few doses is 1.9 µM in the test on PYGL, 2.16 µM in the test with RIOK2, 1.4 µM in the test with STK26 and 1.58 µM with VDAC3 (setting [1]).
